p53 reactivator = re-activators of mutant p53. H1299 p53-A138V BP100-luciferase reporter, luminescence, 24 h. Potency, µM (top dose mostly 92.2 µM), most hits filed as activators. hit rate 0.063% among 320,000. AID 504706; further: nearly all actives have a fitted effect of over 45% in size
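H1299 (p53-null), stable ts p53-A138V + BP100-Luc; 1000 cells/well, Opti-MEM/10% FBS; cpd 4 pt, 1:5; 24 h, 37 deg C, 5% CO2; detection reagent 10 min RT; luminescence.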
MCF10A rereplic = induces DNA re-replication in MCF 10a normal breast cells | MCF 10A DNA re-replication, Hoechst nuclear intensity, 48 h | Potency, µM (highest dose often 46.1 µM), most hits filed as activators | hit rate 2.9% among 350,000 | AID 624296; further: nearly all actives have a fitted effect of over 50% in size
ELG1 genotox = genotoxicity induction in ELG1-luciferase HEK293T cells; AID 504466; hit rate 1.3% among 330,000; Potency, µM (titrated, usually from 46 µM), hits mostly activators; HEK293T ELG1-luciferase reporter, luminescence, 16 h; further: nearly all actives have a fitted effect of over 60% in size
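After overnight (16 hr) compound treatment at 37 °C, ELG1-luciferase HEK293T cells were lysed with ONE-Glo; luminescence quantified 30 min later at room temperature.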
SW480 rereplic = induces DNA re-replication in SW480 colon adenocarcinoma cells; Potency, µM (top dose mostly 46.1 µM), actives largely listed as activators; hit rate 1.8% among 340,000; SW480 DNA re-replication, Hoechst DNA content imaging, 48 h; further: nearly all actives have a fitted effect of over 55% in size
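Image-based read-out: total Hoechst fluorescence of nuclei (405 nm excitation, 500-530 nm emission), with hits raising the fraction of high-intensity nuclei. SW480 colon cells incubated 48 hr with compounds at 37 C.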
AT treatment = potential ataxia-telangiectasia treatment; F2112 A-T fibroblasts, KAP-1 phosphorylation AlphaLISA; neocarzinostatin DNA damage 30 min before lysis; Potency, µM (titrated, usually from 57.5 µM), actives largely listed as activators; hit rate 0.19% among 320,000; AID 485349; further: nearly all actives have a fitted effect of over 45% in size
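hTERT-immortalized A-T patient fibroblasts (F2112), 500 cells/well in OPTI-MEM, 1% FBS, got compounds for 60 min, then NCS for 30 min at 37C. Lysates were then assayed for phospho-KAP-1 by AlphaLISA (anti-pKAP1 donor, anti-KAP1 acceptor beads), 6 hr at 25C.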
ELG1 repair inh = ELG1-dependent DNA repair inhibition; HEK293T ELG1-luciferase reporter, luminescence, 16 h; DNA damage induced by 5-fluorouridine; Potency, µM (doses to about 46.1 µM), hits mostly inhibitors; hit rate 2.3% among 330,000; further: nearly all actives have a fitted effect of over 55% in size
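Luminescence from the luciferase reporter, measured 30 min after ONE-Glo reagent at room temperature, was the read-out. Beforehand, 2,000 cells per well were exposed for 16 hr at 37 °C to 5-fluorouridine together with compound or vehicle.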
Each line names hits and unclear results; the compound was inactive in the other large screens. The list is not random: actives were taken first. Their share in the collection is about 7.1%. The call rests on the fitted dose curve; in most records, active means well fitted curve in the direction sought with a large enough effect; inconclusive means small, poorly fitted or top-dose-only effect, or another doubt; inactive means no such curve, though single readings can be large; an effect the other way counts as inactive or inconclusive.

C(=N\NCc1ccccc1)/c1ccc2ncccc2c1	ELG1 genotox 2.59µM, SW480 rereplic inconclusive, ELG1 repair inh inconclusive
COCCC(=O)N1CCC(Oc2ccc(C(=O)NCCC3=CCCCC3)cc2)CC1	MCF10A rereplic inconclusive
CCN(CC)S(=O)(=O)c1cccc(NC(=O)c2cc(-c3cccs3)nn2-c2ccccc2)c1	SW480 rereplic 8.2µM
CCOC(=O)c1c(C)[nH]c(C(=O)OCC(=O)N2CCc3ccccc32)c1C	none
CCOC(=O)N1CCN(C(=O)c2cn(CC(C)C)c(=O)c3c2c2ccccc2n3C)CC1	ELG1 repair inh 18µM
Cc1cc(C)n(-c2nc(C)nc(NCc3ccccc3)n2)n1	ELG1 repair inh inconclusive
CC(NC(=O)Cn1c(NCCO)nc2ccccc21)C1CC2CCC1C2 (configuration not stated)	none
CCc1nc(SCC(=O)N2c3ccccc3CC2C)c2c(C)c(C)sc2n1 (configuration not stated)	MCF10A rereplic inconclusive, SW480 rereplic 21µM, ELG1 repair inh inconclusive
CCCCN(C)CC(O)Cn1cc(/C=C/C(=O)c2cccs2)c2ccccc21 (configuration not stated)	MCF10A rereplic 16µM, SW480 rereplic 23µM
C=CCn1c(=N)n(CC(=O)c2ccc(Cl)cc2)c2ccccc21	MCF10A rereplic inconclusive, AT treatment 15.8µM
OCCCn1c(-c2ccccc2)nc(=S)c2c1CCCC2	none
N#C/C(=C/c1ccc(-c2ccc(S(N)(=O)=O)cc2)o1)c1nc2ccccc2s1	MCF10A rereplic 3.7µM, SW480 rereplic 10µM, ELG1 repair inh inconclusive
COc1ccc(CN(C)S(=O)(=O)c2nnc(NC(=O)c3cccc(OC)c3)s2)cc1	MCF10A rereplic inconclusive
O=C(Nc1ccc(F)cc1)Nc1nnc(-c2ccncc2)s1	SW480 rereplic inconclusive, ELG1 repair inh inconclusive
Cc1ccc(N/C=C/C(=O)c2sc(-c3ccccc3)nc2C)cc1	MCF10A rereplic 9.2µM, ELG1 repair inh inconclusive
CC(C)(C)c1cc(Cl)c(O)c(NC(=S)NC(=O)c2cccnc2)c1	MCF10A rereplic 15µM, ELG1 repair inh 9.2µM
COc1ccccc1C(=O)N1CCN(c2nc3cc(C)c(C)cc3cc2C#N)CC1	MCF10A rereplic inconclusive, SW480 rereplic inconclusive, ELG1 repair inh 23.1µM
O=C(Nc1cc(-c2ccccc2)nn1-c1c(Cl)cccc1Cl)c1ccc(F)cc1	MCF10A rereplic 15µM
Cc1cc(C(=O)N2CCCC(C(=O)c3ccc4ccccc4c3)C2)n(C)n1 (configuration not stated)	none
CC1CCN(S(=O)(=O)N2CCCC(C(=O)NCc3ccccc3Cl)C2)CC1 (configuration not stated)	none
CCOC(=O)/C=C/C(=O)Nc1ccc(S(=O)(=O)Nc2c(C)cc(C)cc2C)cc1	MCF10A rereplic 16.4µM, SW480 rereplic inconclusive, ELG1 repair inh inconclusive
Cc1cc(C)cc(NC(=O)NCC2CCN(Cc3cc(C)ccc3C)CC2)c1	none
COc1ccc(C(=O)Nc2cccc(C)n2)cc1S(=O)(=O)N1CCCc2ccccc21	none (no result: p53 reactivator, ELG1 genotox, AT treatment, ELG1 repair inh)
CCOC(=O)c1ccccc1NC(=O)c1cn(-c2ccc(OC)cc2)c(=O)c2ccccc12	MCF10A rereplic inconclusive, ELG1 repair inh 6.51µM
CCN(CC(=O)Nc1ccccc1-c1ccccc1)Cc1nc2ccccc2c(=O)[nH]1	MCF10A rereplic 6.5µM, SW480 rereplic inconclusive, ELG1 repair inh inconclusive
Cc1ccc(CSc2ncn(-c3ccccc3)n2)cc1	ELG1 genotox inconclusive, ELG1 repair inh inconclusive
Cc1cc(C(=O)OCC(=O)NC2CCCCC2)c(C)o1	ELG1 repair inh inconclusive (no result: AT treatment)
CC(=O)N1CCN(S(=O)(=O)c2cccc(C(=O)OCC(=O)N(Cc3ccccc3)C(C)(C)C)c2)CC1	MCF10A rereplic 7.31µM
O=C(Nc1nc(-c2ccccn2)cs1)c1ccccc1-n1cnnn1	MCF10A rereplic inconclusive, SW480 rereplic inconclusive, ELG1 repair inh 2.6µM
CC(C)(C)N1C(=O)Cc2c1nc(N)c1c(N)nc(N3CCCCC3CO)c(C#N)c21 (configuration not stated)	MCF10A rereplic 15µM
COc1ccc(CNC(=O)C(C)n2ccc3cc(S(=O)(=O)N4CCCCCC4)ccc32)cc1 (configuration not stated)	MCF10A rereplic inconclusive, ELG1 repair inh inconclusive
NC(=S)N1N=C(c2ccccc2)CC1=O	none (no result: p53 reactivator, ELG1 genotox, AT treatment, ELG1 repair inh)
Cc1ccc(C(C(=O)NCC2CCCO2)N(Cc2ccccc2)C(=O)c2ccc(-c3ccccc3)[nH]2)o1 (configuration not stated)	MCF10A rereplic inconclusive, SW480 rereplic inconclusive, ELG1 repair inh 16µM
CCOC(=O)C1=CN(CC2CCCO2)C=C(C(=O)OCC)C1c1ccccc1C(F)(F)F (configuration not stated)	MCF10A rereplic 13µM, SW480 rereplic 14.6µM, ELG1 repair inh inconclusive
Nc1nonc1-n1nnc(C(=O)N/N=C/c2ccc(Cl)cc2Cl)c1CN1CCCC1	SW480 rereplic 3.7µM
CCCCc1ccc(NC(=O)CSC2=C(C#N)C(c3ccco3)C3=C(CCCC3=O)N2)cc1 (configuration not stated)	MCF10A rereplic 4µM, SW480 rereplic 21µM, ELG1 repair inh 18µM
CCOC(=O)C1=C(C)N(C[C@@H]2CC[C@@H](Cc3ccc(-c4ccccc4)cc3)O2)C(=O)NC1C1CC1 (some centres not stated)	MCF10A rereplic inconclusive, SW480 rereplic inconclusive, ELG1 repair inh inconclusive
COc1ncccc1-c1nnn(-c2ccccc2Br)n1	none (no result: p53 reactivator, ELG1 genotox, AT treatment, ELG1 repair inh)
O=C(/C(=C\c1ccccc1)c1nc2ccccc2[nH]1)c1ccc(Cl)cc1	p53 reactivator inconclusive, MCF10A rereplic 4.11µM, ELG1 genotox inconclusive, SW480 rereplic inconclusive, ELG1 repair inh inconclusive
NS(=O)(=O)c1ccc(CCNC(=O)COC(=O)C2CCC2)cc1	none
Fc1ccc(-c2cc3nc(-c4ccccc4)cc(N4CCOCC4)n3n2)cc1	MCF10A rereplic inconclusive, SW480 rereplic inconclusive, ELG1 repair inh inconclusive
O=C(NCc1ccc(Cl)cc1)c1cccc(S(=O)(=O)N2CCCC2)c1	ELG1 repair inh inconclusive

Screening data: PubChem, National Center for Advancing Translational Sciences (NCATS)
